# In the supplement of paper PMC11732987, “Enantioselective OTUD7B fragment discovery through chemoproteomics screening and high-throughput optimisation” (Communications Chemistry, 2025):
# Unmarked numbers belong to inactive results.
# Legend:
# Assay in all cases: log2 ratio of Biotin-Ahx-Ub-VS probe labelling (fragment/DMSO); higher = less target engagement (more negative = stronger competition), active = hit call of the paper (q ≤ 0.05, log2 ratio ≤ -1)
# Settings in all cases: compound concentration: 200 uM; treatment time: 3 h
# USP19 = target: T1, USP19 (UniProt O94966)
# T1 sequence (whole entry): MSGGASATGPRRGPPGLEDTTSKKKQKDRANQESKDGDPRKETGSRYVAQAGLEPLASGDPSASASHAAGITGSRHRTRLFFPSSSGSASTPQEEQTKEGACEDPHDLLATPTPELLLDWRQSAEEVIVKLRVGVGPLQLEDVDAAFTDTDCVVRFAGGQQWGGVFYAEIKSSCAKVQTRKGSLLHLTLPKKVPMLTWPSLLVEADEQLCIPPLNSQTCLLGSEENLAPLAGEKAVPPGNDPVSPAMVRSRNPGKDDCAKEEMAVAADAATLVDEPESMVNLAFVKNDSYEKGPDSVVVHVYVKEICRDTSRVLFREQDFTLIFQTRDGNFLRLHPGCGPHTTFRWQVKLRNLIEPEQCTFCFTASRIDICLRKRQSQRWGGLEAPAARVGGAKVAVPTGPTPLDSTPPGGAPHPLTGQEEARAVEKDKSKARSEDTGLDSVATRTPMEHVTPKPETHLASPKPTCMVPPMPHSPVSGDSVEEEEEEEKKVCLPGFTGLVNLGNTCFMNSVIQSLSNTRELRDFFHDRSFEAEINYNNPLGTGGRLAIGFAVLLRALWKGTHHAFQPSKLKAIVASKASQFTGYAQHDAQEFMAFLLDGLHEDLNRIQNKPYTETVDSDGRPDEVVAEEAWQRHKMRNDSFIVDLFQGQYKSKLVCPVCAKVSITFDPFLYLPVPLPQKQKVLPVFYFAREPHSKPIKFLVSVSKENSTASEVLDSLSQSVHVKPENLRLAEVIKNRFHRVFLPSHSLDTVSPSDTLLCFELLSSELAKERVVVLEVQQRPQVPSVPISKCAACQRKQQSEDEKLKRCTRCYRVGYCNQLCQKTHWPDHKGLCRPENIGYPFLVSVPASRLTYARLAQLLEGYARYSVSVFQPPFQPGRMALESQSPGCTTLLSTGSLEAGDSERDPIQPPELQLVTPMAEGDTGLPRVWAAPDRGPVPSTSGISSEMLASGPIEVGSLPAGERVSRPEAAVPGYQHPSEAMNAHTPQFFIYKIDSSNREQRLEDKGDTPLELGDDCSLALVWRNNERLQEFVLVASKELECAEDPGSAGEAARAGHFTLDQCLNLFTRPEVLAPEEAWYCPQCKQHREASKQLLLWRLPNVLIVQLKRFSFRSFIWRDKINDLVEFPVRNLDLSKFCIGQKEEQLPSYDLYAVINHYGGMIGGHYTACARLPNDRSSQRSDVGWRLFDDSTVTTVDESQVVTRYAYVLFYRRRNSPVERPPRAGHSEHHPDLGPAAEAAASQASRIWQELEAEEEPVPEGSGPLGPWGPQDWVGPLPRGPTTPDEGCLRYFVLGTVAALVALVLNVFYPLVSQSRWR
# In short: (§1)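 HEK293T lysate (495 µg per sample, in Tris/CHAPS/IGEPAL buffer with protease inhibitors) was treated in triplicate with fragment at 200 µM or with DMSO for 3 h. It was then treated with Biotin-Ahx-Ub-VS (0.5 µM final) for 1 h. Labelled DUBs were NeutrAvidin-enriched, digested with LysC and trypsin, and run by diaPASEF LC-MS/MS. Spectronaut label-free quantities were global-median-normalised. Values are average log2 ratios fragment/DMSO by unpaired t-test, using proteins with ≥2 unique peptides.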
# USP24 = USP24 (UniProt Q9UPU5)
# Sequence of USP24 (Q9UPU5 whole entry): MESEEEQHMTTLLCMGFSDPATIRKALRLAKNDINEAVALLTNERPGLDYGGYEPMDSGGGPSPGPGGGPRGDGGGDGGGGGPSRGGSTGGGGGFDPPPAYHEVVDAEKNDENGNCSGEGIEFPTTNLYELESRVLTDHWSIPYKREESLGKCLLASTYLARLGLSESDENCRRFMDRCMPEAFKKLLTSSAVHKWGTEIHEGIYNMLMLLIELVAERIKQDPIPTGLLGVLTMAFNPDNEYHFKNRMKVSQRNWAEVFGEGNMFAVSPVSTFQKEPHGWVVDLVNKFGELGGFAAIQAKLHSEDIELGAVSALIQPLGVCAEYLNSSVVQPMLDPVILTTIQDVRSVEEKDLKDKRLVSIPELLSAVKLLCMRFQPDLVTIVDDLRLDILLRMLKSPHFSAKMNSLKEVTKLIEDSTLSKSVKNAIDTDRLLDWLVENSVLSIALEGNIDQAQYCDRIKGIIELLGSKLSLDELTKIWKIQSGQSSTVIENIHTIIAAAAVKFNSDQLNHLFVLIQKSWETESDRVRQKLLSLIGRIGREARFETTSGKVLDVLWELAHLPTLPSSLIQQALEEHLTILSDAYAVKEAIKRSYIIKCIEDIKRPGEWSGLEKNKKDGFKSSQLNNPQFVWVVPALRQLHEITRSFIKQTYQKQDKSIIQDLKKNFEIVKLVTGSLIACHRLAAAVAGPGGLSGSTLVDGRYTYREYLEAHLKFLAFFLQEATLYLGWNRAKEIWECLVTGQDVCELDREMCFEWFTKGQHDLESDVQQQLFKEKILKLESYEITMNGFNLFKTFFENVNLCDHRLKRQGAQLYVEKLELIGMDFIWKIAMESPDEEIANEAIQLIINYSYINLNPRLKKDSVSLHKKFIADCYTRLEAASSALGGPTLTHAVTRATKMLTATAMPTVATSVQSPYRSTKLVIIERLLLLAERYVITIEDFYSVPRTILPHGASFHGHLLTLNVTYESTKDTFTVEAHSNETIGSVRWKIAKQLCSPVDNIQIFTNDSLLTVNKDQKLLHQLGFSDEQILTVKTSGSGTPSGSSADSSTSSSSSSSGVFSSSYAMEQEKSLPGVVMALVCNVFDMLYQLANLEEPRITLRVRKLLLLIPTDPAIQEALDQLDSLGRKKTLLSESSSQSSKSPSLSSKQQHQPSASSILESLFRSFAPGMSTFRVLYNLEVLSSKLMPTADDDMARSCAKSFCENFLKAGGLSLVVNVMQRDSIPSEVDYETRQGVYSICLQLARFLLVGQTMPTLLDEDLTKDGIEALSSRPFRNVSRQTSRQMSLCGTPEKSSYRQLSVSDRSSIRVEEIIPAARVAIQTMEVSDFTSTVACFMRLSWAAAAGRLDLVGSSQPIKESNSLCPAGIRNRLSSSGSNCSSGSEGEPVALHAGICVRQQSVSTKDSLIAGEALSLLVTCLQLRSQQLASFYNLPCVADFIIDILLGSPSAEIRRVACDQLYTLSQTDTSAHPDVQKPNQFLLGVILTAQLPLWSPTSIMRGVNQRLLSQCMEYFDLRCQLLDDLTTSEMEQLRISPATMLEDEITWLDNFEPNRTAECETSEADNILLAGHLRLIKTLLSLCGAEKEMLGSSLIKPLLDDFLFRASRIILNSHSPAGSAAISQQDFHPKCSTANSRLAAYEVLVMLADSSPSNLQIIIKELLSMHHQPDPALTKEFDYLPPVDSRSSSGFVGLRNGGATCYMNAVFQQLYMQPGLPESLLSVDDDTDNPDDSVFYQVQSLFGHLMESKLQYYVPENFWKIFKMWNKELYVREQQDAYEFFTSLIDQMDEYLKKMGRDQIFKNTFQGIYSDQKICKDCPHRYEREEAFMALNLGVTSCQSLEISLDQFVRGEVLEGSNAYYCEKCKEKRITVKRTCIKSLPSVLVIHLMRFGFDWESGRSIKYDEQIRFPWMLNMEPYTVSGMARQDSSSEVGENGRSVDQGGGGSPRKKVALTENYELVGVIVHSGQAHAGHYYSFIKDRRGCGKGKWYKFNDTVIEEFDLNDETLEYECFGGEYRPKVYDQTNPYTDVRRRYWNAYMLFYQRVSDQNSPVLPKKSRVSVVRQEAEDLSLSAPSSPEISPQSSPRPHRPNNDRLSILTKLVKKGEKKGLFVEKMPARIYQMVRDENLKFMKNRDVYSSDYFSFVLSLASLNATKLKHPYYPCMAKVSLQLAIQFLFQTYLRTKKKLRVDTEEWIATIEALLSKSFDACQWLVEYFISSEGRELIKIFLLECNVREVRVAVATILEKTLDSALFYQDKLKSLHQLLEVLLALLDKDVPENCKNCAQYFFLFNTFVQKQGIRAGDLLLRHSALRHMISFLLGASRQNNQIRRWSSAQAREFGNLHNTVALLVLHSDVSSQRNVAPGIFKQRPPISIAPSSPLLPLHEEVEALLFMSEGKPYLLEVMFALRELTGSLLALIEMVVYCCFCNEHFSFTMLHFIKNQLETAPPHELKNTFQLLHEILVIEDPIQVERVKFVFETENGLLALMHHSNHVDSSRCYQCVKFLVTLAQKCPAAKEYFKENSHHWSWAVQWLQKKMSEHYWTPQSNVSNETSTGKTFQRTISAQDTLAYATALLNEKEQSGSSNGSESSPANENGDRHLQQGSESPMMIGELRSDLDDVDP
# In short: as §1
# USP25 = target: T2, USP25 (UniProt Q9UHP3)
# T2 sequence (whole entry): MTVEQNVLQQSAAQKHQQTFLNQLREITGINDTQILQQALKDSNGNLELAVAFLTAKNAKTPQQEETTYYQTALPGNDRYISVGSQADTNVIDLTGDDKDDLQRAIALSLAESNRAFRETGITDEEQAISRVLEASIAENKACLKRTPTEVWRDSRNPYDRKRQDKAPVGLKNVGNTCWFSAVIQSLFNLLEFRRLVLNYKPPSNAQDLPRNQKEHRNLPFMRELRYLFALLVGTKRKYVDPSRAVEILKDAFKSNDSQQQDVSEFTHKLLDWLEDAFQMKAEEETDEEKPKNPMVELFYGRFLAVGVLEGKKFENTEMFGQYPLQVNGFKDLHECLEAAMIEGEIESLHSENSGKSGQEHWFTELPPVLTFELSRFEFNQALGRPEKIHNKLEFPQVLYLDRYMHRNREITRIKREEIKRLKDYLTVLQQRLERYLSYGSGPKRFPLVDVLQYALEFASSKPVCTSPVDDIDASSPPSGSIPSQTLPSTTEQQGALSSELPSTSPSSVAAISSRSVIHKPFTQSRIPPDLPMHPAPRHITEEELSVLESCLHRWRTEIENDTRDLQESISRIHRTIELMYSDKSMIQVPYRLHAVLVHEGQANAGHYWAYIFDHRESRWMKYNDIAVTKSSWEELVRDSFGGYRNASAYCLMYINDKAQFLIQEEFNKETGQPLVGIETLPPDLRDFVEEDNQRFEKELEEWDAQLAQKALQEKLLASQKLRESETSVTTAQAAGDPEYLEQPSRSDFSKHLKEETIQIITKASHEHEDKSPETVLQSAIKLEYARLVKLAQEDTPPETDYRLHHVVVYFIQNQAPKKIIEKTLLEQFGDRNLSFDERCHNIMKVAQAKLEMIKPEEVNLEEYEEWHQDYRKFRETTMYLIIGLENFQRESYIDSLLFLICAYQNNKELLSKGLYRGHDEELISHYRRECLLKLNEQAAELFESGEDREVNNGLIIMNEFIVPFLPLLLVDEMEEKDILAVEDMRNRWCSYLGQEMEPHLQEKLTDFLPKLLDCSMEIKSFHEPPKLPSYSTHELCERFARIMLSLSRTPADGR
# In short: as §1
# USP28 = target: T3, USP28 (UniProt Q96RU2)
# T3 sequence (whole entry): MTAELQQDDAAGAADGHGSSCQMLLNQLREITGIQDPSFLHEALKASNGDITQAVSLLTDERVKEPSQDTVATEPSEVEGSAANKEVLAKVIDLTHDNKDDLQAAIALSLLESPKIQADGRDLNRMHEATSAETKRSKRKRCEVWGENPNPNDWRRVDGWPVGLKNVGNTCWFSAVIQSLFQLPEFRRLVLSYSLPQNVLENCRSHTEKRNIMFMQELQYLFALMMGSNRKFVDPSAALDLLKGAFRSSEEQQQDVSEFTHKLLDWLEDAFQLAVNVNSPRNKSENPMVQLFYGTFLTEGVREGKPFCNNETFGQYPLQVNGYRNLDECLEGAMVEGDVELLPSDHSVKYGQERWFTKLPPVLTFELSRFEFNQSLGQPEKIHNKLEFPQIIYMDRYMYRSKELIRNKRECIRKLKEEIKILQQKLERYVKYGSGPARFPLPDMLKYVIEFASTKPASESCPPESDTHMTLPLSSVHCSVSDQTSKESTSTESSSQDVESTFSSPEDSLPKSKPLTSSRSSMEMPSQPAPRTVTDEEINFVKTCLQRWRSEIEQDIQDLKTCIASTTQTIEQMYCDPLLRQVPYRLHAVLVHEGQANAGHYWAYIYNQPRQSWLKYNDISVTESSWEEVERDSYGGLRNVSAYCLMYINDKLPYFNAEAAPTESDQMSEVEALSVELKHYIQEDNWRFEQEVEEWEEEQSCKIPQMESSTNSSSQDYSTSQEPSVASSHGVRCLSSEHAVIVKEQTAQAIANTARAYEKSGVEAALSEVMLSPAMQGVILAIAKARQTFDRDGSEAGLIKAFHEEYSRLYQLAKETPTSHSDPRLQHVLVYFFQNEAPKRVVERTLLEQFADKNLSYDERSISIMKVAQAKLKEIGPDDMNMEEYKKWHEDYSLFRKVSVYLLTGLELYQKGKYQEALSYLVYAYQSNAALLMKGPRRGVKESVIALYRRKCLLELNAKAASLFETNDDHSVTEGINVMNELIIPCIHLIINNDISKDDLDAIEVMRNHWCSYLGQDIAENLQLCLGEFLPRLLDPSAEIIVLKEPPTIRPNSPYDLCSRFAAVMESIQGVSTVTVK
# In short: as §1
smiles,measurement,setting,value
COc1ccc(Cl)cc1NC(=O)CCl,log2 ratio of Biotin-Ahx-Ub-VS probe labelling,USP19,-0.52
same,log2 ratio of Biotin-Ahx-Ub-VS probe labelling,USP24,-1.54 (active)
same,log2 ratio of Biotin-Ahx-Ub-VS probe labelling,USP25,-0.784
same,log2 ratio of Biotin-Ahx-Ub-VS probe labelling,USP28,-0.959
